The values below come from PubChem BioAssay (EPA / NIEHS).

Molecules are shown by their SMILES. Results filed as inconclusive are left out. More than one record can exist for a structure, and the calls need not agree. The source made the active and inactive calls. How the source made its calls, unless noted: active means hit-call score of the fitted dose curve at least 0.9, where 1 is the maximum; inactive means score below 0.9.

Read-out in test [1]: Monocyte Chemoattractant Protein-1 (MCP1), CCL2 (gene 6347)
Kind of test: BSK_3C_MCP1: BioMAP Diversity Plus: 3C Assay for Monocyte Chemoattractant Protein-1 (MCP1) Biomarker Activity (AID 2283017). The note with it: primary human endothelial cells (HUVEC); actives raise or lower the signal. The procedure, abridged: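 ELISA read-out of MCP-1 from human umbilical vein endothelial cell cultures harvested 24 h post-dosing. Gain or loss of signal was fitted relative to DMSO.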

Read-out in test [2]: Monocyte Chemoattractant Protein-1 (MCP1), CCL2 (gene 6347)
The test can be described thus: BSK_4H_MCP1: BioMAP Diversity Plus: 4H Assay for Monocyte Chemoattractant Protein-1 (MCP1) Biomarker Activity (AID 2283018). To be noted: primary human endothelial cells (HUVEC); actives raise or lower the signal. The procedure, abridged:
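Human umbilical vein endothelial cells (4H system) dosed with chemical; MCP-1 measured by ELISA 24 h after dosing. Bidirectional curve fitting against DMSO negative control as baseline; parallel SRB total-protein staining tracks overt cytotoxicity.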

Read-out in test [3]: Human Leukocyte Antigen - DR isotype (HLADR), HLA-DRA (gene 3122)
The test can be described thus: BSK_3C_HLADR: BioMAP Diversity Plus: 3C Assay for Human Leukocyte Antigen - DR isotype (HLADR) Biomarker Activity (AID 2283019). To be noted: primary human endothelial cells (HUVEC); actives raise or lower the signal. The procedure, abridged: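 ELISA readout of surface HLA-DR on human umbilical vein endothelium, taken 24 h after chemical treatment. Gain- and loss-of-signal were both fitted relative to DMSO.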

Read-out in test [4]: Interleukin-8 (IL8), CXCL8 (gene 3576)
The test can be described thus: BSK_3C_IL8: BioMAP Diversity Plus: 3C Assay for Interleukin-8 (IL8) Biomarker Activity (AID 2283020). To be noted: primary human endothelial cells (HUVEC); actives raise or lower the signal. The procedure, abridged: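 Primary human umbilical vein endothelial cells (3C system) were exposed to test chemical for 24 h, then IL-8 was quantified by ELISA. Responses were fitted bidirectionally against DMSO vehicle as baseline.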

Test [5] has as its target human Vitamin D Receptor (VDR), VDR (gene 7421) (UniProt P11473). Kind of test: ATG_VDR_TRANS: Attagene TRANS-FACTORIAL HepG2 Assay for human Vitamin D Receptor (VDR) (AID 2283022; active means hit-call score of the fitted dose curve at least 0.9, where 1 is the maximum). The method, boiled down: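 Steps: transfect HepG2 with GAL4-UAS-driven reporter constructs; dose compounds 24 h; isolate RNA, reverse-transcribe, PCR-amplify with 6-FAM-labelled primer extension and HpaI digestion; quantify fragments by capillary electrophoresis relative to DMSO.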

The nature of test [6]: BSK_3C_SRB: Viability Assessment in the BioMAP Diversity Plus: 3C Assay (AID 2283023).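 Further: fitted both ways against DMSO so a hit may be signal rise or drop.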 The note with it: primary human endothelial cells (HUVEC). The method, boiled down: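 Absorbance at 560 nm of sulforhodamine B-stained (0.1%) total protein served as a cytotoxicity readout in human umbilical vein endothelial cells, 24 h after chemical treatment. Signal was fitted bidirectionally relative to DMSO.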

Read-out in test [7]: Matrix Metallopeptidase 1 (MMP1), MMP1 (gene 4312)
The test can be described thus: BSK_BE3C_MMP1: BioMAP Diversity Plus: BE3C Assay for Matrix Metallopeptidase 1 (MMP1) Biomarker Activity (AID 2283024). To be noted: primary human bronchial epithelial cells; actives raise or lower the signal. The procedure, abridged: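 Primary human bronchial epithelial cells were dosed with test chemicals, and MMP1 levels were measured by ELISA 24 h later. Data were fitted bidirectionally against DMSO as the negative control and activity baseline.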

A short description of test [8]: BSK_3C_Vis: BioMAP Diversity Plus: 3C Assay for Morphology Visualization (AID 2283025).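 Further: fitted both ways so gain or loss versus DMSO counts.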 To be noted: primary human endothelial cells (HUVEC). The procedure, abridged:
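Human umbilical vein endothelial cells in the 3C system were imaged by light microscopy 24 h after chemical dosing to record cell morphology. Activity was fitted bidirectionally against DMSO as negative control and baseline; the endpoint serves as a background control.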

Read-out in test [9]: Monokine induced gamma interferon (MIG), CXCL9 (gene 4283)
Kind of test: BSK_3C_MIG: BioMAP Diversity Plus: 3C Assay for Monokine induced gamma interferon (MIG) Biomarker Activity (AID 2283021). The note with it: primary human endothelial cells (HUVEC); actives raise or lower the signal. The method, boiled down: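 Primary human umbilical vein endothelial cells in the 3C system were exposed to chemical for 24 h, after which MIG was quantified by ELISA. Activity was fitted bidirectionally against DMSO as negative control and baseline.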

Read-out in test [10]: Pselectin, SELP (gene 6403)
The test can be described thus: BSK_4H_Pselectin: BioMAP Diversity Plus: 4H Assay for Pselectin Biomarker Activity (AID 2283026). To be noted: primary human endothelial cells (HUVEC); actives raise or lower the signal. The procedure, abridged: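 Primary human umbilical vein endothelial cells were exposed to test chemical for 24 h, then cell-surface P-selectin was quantified by ELISA. Activity was fitted bidirectionally against DMSO as negative control and baseline.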

The term AC50 denotes the midpoint of the concentration-response curve, whichever way the signal moves.

Sequence of human Vitamin D Receptor (VDR), VDR (gene 7421) (P11473 whole entry, looked up, the tested form may be a part): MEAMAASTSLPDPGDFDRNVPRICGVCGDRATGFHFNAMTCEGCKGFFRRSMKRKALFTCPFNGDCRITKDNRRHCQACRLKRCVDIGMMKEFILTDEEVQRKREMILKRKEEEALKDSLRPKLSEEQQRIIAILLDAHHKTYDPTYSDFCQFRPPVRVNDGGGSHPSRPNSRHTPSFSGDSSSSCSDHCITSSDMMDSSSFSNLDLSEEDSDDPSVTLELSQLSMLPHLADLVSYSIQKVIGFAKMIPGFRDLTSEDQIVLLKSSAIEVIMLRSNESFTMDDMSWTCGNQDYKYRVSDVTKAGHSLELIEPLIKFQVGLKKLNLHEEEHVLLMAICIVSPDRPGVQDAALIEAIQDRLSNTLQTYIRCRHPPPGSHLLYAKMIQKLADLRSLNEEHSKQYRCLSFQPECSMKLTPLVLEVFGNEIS

In the case of `CCC(C)N(C)C(=O)c1cc2ccccc2c(-c2ccccc2Cl)n1` (stereo not given), the result in test [1], in test [2], in [3], in [4], in [5] and in [6] was inactive. The outcome in test [7] and in test [8] was inactive.
Take `CCCCCCCCCCCCCCCCO`: the result in test [1], in [2], in test [3], in [4], in [9] and in test [6] was inactive. Besides, the result in [7], in test [8] and in [10] was inactive.
On to `Cc1cc(Cc2ccc(N)c(C)c2)ccc1N`, for which the result in [1], in [2], in [3], in test [4], in [9] and in test [6] was inactive. The outcome in [8] was inactive.
As for `CC(=O)O[C@]1(C(C)=O)CC[C@H]2[C@@H]3C=C(Cl)C4=CC(=O)[C@@H]5C[C@@H]5[C@]4(C)[C@H]3CC[C@@]21C`, the result in [1], in test [2], in test [4], in [5], in test [8] and in [10] was inactive. Moreover, the AC50 is 33.4 µM (active) in test [3], 148 µM (active) in test [5] and 29.8 µM (active) in [6].
Regarding `CN(C)CCCN(C)CCCN(C)C`, the outcome in [1], in [2], in test [3], in test [4], in test [9] and in test [6] was inactive. In addition, the outcome in test [7], in test [8] and in [10] was inactive.
As for `C/C=C/c1ccc(OC)cc1`, the outcome in test [1], in [2], in test [3], in test [4], in test [9] and in [6] was inactive. In addition, the result in test [8] was inactive.
Turning to `Cn1cnc2c1c(=O)[nH]c(=O)n2C`, the result in test [1], in test [2], in test [3], in test [4], in test [9] and in [6] was inactive. Further, the outcome in test [8] was inactive.
On to `Nc1nc(=S)c2[nH]cnc2[nH]1`, for which the outcome in [1], in test [2], in test [3], in test [4], in test [9] and in [6] was inactive. In addition, the result in test [7], in test [8] and in test [10] was inactive.
For the compound `O=C(Oc1ccccc1)c1cccc(C(=O)Oc2ccccc2)c1`, the outcome in [1], in test [2], in [3], in test [4], in test [9] and in [6] was inactive. In addition, the result in test [8] and in [10] was inactive.
In the case of `O=C1c2c(O)cccc2Cc2cccc(O)c21`, the outcome in [1], in test [2], in test [3], in test [4], in [9] and in test [10] was inactive. In addition, the figures for the AC50 in test [6] and in [8] were 20 µM (active) and 39 µM (active), respectively.
With `CC(C)c1cccc(C(C)C)c1NC(=O)NS(=O)(=O)c1cc(C(C)(C)O)co1`, the result in [1], in [2], in test [3], in test [4], in test [5] and in [6] was inactive. Besides, the outcome in test [7] and in test [8] was inactive.
For `Nc1nc(Cl)nc2c1ncn2[C@H]1C[C@H](O)[C@@H](CO)O1`, the outcome in test [1], in test [2], in test [3], in [4], in test [9] and in test [6] was inactive. Further, the result in test [10] was inactive. In test [8], the AC50 was 38.6 µM (active).
Turning to `CCCCC(CC)CO` (stereo not given), the result in test [1], in test [2], in [3], in test [4], in [5] and in test [6] was inactive. Moreover, the result in [7], in [8] and in test [10] was inactive.
Consider `CC1=C(C)S(=O)(=O)CCS1(=O)=O`, for which the result in test [1], in test [2], in test [3], in test [4], in test [9] and in test [6] was inactive. Besides, the AC50 in test [8] was 39 µM (active).
On to `O=C(O)c1cccnc1`, for which the result in [1], in test [2], in [3], in [4], in test [9] and in test [6] was inactive. Moreover, the result in test [7], in test [8] and in [10] was inactive.
With `CCCCOC(=O)CCCCC(=O)OCCCC`, the result in [1], in test [2], in test [3], in test [4], in test [5] and in test [6] was inactive. Further, the result in [7], in test [8] and in [10] was inactive.
For the compound `CC(C)COC(=O)CCCCC(=O)OCC(C)C`, the result in [1], in test [2], in test [3], in [4], in test [5] and in [6] was inactive. Further, the result in test [7], in [8] and in test [10] was inactive.
Regarding `CCCCC(CC)COC(=O)CCCCCCCC(=O)OCC(CC)CCCC` (stereo not given), the outcome in test [1], in [2], in test [3], in [4], in test [9] and in test [6] was inactive. In addition, the outcome in [8] and in [10] was inactive.
`O=C(O)CN(CC(=O)O)CC(=O)O`: the outcome in test [1], in [2], in test [3], in test [4], in [5] and in [6] was inactive. In addition, the outcome in test [7] and in test [8] was inactive.
Turning to `CC(=O)CC(c1ccccc1)c1c(O)c2ccccc2oc1=O` (stereo not given), the outcome in test [1], in [2], in test [3], in [4], in test [5] and in [6] was inactive. In addition, the outcome in [7], in [8] and in test [10] was inactive.
For the compound `CN(C)C(=O)NC1(c2ccccc2)CCN(CCC[C@]2(c3ccc(Cl)c(Cl)c3)CCCN(C(=O)c3ccccc3)C2)CC1`, the half-maximal activity concentration (AC50) in test [1] is 7.06 µM (active); in test [4], 7.16 µM (active); in test [6], 6.65 µM (active); in test [8], 9.81 µM (active). The result in test [2], in [3], in [9] and in test [10] was inactive.
With `CSc1ccc(Oc2ccc(S(N)(=O)=O)cc2CN(C)C)cc1C`, the result in test [1], in [2], in test [3], in test [4], in [5] and in test [6] was inactive. Moreover, in test [7], the outcome was inactive. Moreover, in test [8], the AC50 is 39 µM (active).
Regarding `COc1ccc(C(=O)Nc2nc3ccccc3c(NCc3ccccc3)c2C#N)cc1`, the outcome in test [1], in test [2], in test [3], in test [4] and in [9] was inactive. Further, the AC50 in test [6] was 8.6 µM (active); in test [7], 7.48 µM (active); in test [8] it was 39 µM (active).
As to `Cc1cc(SC2=C(O)C[C@@](CCc3ccc(N)cc3)(C(C)C)OC2=O)c(C(C)(C)C)cc1CO`, the outcome in test [1], in test [2], in [3], in [4], in test [5] and in test [6] was inactive. For the same compound, the result in [7], in test [8] and in test [10] was inactive.
On to `CC(N)=O`, for which the outcome in [1], in [2], in test [3], in [4], in [9] and in [6] was inactive. In addition, the outcome in test [8] was inactive.
Regarding `O=C1OC(c2ccc(O)cc2)(c2ccc(O)cc2)c2ccccc21`, the AC50 was 14.1 µM (active) in test [1]; 20 µM (active) in [2]; 31.1 µM (active) in test [3]; 28.6 µM (active) in [6]; 37.5 µM (active) in test [8]; 30.2 µM (active) in [10]. Moreover, the result in [4] and in [9] was inactive.
As to `CO[C@@H]1COCC[C@@H]1N[C@@H]1CC[C@@](C(=O)N2CCc3ncc(C(F)(F)F)cc3C2)(C(C)C)C1`, the result in test [1], in test [2], in test [3], in [4], in [9] and in test [6] was inactive. For the same compound, the result in test [8] was inactive.
For the compound `C/C=C/C=C/C(=O)O`, the outcome in test [1], in test [2], in test [3], in [4], in test [9] and in test [6] was inactive. Further, the outcome in [8] was inactive.
Regarding `CC(=O)[C@@]1(O)CC[C@H]2[C@@H]3CCC4=CC(=O)CC[C@]4(C)[C@H]3CC[C@@]21C`, the outcome in [1], in test [2], in test [3], in test [4], in test [5] and in test [6] was inactive. Besides, in [8], the outcome was inactive. For the same compound, the AC50 in test [7] was 8.47 µM (active).
